Records with an inconclusive call do not appear. A call without a number means that no potency is given here. Calls of active or inactive are those of the source. Calls follow the shape of the dose curve; as a rule, active = well fitted cell-killing curve with a large enough effect; inconclusive = small, poorly fitted or top-dose-only effect, or effect the other way; inactive = no such curve, though single readings can be large or run the other way.
Assay: Quantitative High-Throughput drug screen in 47 multiple myeloma cell lines against the NCATS MIPE library collection: JIM1_ECACC cell viability assay (AID 1918964)
Details: JIM1 myeloma viability, CellTiter-Glo ATP luminescence, 48 h; series mostly up to 45.8 µM
Source text: PI: Beverly A. Mock Ph.D.
Laboratory of Cancer Biology and Genetics,
Center for Cancer Research, National Cancer Institute,
National Institute of Health, Bethesda, Maryland
Drug resistance and disease progression are common in multiple myeloma (MM) patients, underscoring the need for new therapeutic combinations. […] We hypothesized that effective combinations would reduce MYC expression and enhance p16 activity. […] These preclinical data identify potentially useful drug combinations for evaluation in drug-resistant MM and reveal potential mechanisms of combined drug sensitivity.
Described herein is the primary MIPE qHTS used to cherrypick compounds. Validated compounds were then further tested for potential synergistic activiy.
[1] Peat TJ, Gaikwad SM, Dubois W, Gyabaah-Kessie N, Zhang S, Gorjifard S, Phyo Z, Andres M, Hughitt VK, Simpson RM, Miller MA, Girvin AT, Taylor A, Williams D, D'Antonio N, Zhang Y, Rajagopalan A, Flietner E, Wilson K, Zhang X, Shinn P, Klumpp-Thomas C, McKnight C, Itkin Z, Chen L, Kazandijian D, Zhang J, Michalowski AM, Simmons JK, Keats J, Thomas CJ, Mock BA. Drug combinations identified by high-throughput screening promote cell cycle transition and upregulate Smad pathways in myeloma. Cancer Lett. 2023 Aug 1;568:216284. doi: 10.1016/j.canlet.2023.216284. Epub 2023 Jun 24. PMID: 37356470; PMCID: PMC10408729.
SEQUENCE No. (e.g., 1, 2, 3, etc.); […] (e.g., Cells, Incubation, Reagent, etc.); VALUE and DESCRIPTION.
1; Cells; 5 uL; white, solid bottom 1536-well Greiner assay plate.
2; Compounds; 23 nL; Kalypsis pin tool (Wako USA) equipped with a 1536-well pin head to transfer to the assay plates.
3; Incubation; 48 hours; 37C incubation.
4; Reagent;5uL; CellTiter Glo (Promega).
5; Detector; 425V; Luminescence; Viewlux PerkinElmer.
NOTES (numbers refer to Sequence numbers above)
1. The cell-based screening methods employed in this study were like those previously published. Briefly, the corresponding myeloma cell lines were screened in 1,536-well plates with 500 cells, 5-uL per well for inhibition of cell viability (assessed by measuring ATP levels with CellTiterGlo).
2. NCATS MIPE 4.0 library of approved and investigational drugs were added using the Kalypsis pin tool. Wells treated with DMSO only for 100% viability and media only wells for 0% viability were used as controls.
3. The assay plates were covered and incubated for 48 hours in a 37C, 5% CO2 incubator with controlled humidity.
4. After 48 hours, CellTilter-GloTM luminescent substrate mix (Promega) reagent was added to the assay plate and plates we incubated for 5 min at room temperature.
5. Signal was measured as median relative luminescence units on a ViewLux (PerkinElmer) multiplate reader.
[1] Heske CM, Davis MI, Baumgart JT, Wilson K, Gormally MV, Chen L, Zhang X, Ceribelli M, Duveau DY, Guha R, Ferrer M, Arnaldez FI, Ji J, Tran HL, Zhang Y, Mendoza A, Helman LJ, Thomas CJ. Matrix Screen Identifies Synergistic Combination of PARP Inhibitors and Nicotinamide Phosphoribosyltransferase (NAMPT) Inhibitors in Ewing Sarcoma. Clin Cancer Res. 2017 Dec 1;23(23):7301-7311. doi: 10.1158/1078-0432.CCR-17-1121. Epub 2017 Sep 12. PMID: 28899971; PMCID: PMC6636827.
In the case of `CCc1ccc(C=C2SC(=S)NC2=O)cc1`, the Potency is reported as “inactive”.
With `N[C@H](CSC(c1ccccc1)(c1ccccc1)c1ccccc1)C(=O)O` the Potency was 14.8 µM (active).
In the case of `Nc1ncnc2c1ncn2[C@@H]1O[C@@H](CO)[C@H](O)[C@H]1O`, the Potency is reported as “inactive”.
For `CC(C)C(=O)Nc1ncc(-c2cc(C(F)F)nn2-c2c(Cl)cccc2Cl)s1`, the Potency was 10.5 µM (active).
In the case of `O=C(CCCCCCC(=O)Nc1ccccc1)NO`, the Potency is reported as 2.35 µM (active).
For `COC(=O)N[C@H](C(=O)N1CCC[C@@H]1c1ncc(-c2ccc(-c3ccc(-c4cnc([C@@H]5CCCN5C(=O)[C@@H](NC(=O)OC)C(C)C)[nH]4)cc3)cc2)[nH]1)C(C)C`, the Potency was 20.9 µM (active).
With `O=c1cc(-c2cccc3c2Sc2ccccc2S3)oc(N2CCOCC2)c1` the Potency was 16.6 µM (active).
For `N#C[C@H]1C[C@H]2C[C@@H]2N1C(=O)[C@@H](N)C12CC3CC(CC(O)(C3)C1)C2`, the Potency was “inactive”.
For `N#CC(=C(N)Sc1ccccc1N)C(C#N)=C(N)Sc1ccccc1N`, the Potency was 16.6 µM (active).
For `CC(C(=O)O)c1ccc(-c2ccccc2)c(F)c1` (stereo not given), the Potency was “inactive”.
With `CN(C)CCC=C1c2ccccc2COc2ccc(CC(=O)O)cc21` the Potency was “inactive”.
With `CC1(C)Cc2c(sc(NC(=S)NC(=O)c3ccccc3)c2C(=O)O)CO1` the Potency was “inactive”.
In the case of `C[C@]12CC[C@@H]3c4ccc(O)cc4C[C@@H](CCCCCCCCCS(=O)CCCC(F)(F)C(F)(F)F)[C@H]3[C@H]1CC[C@H]2O` (stereo not given in full), the Potency is reported as “inactive”.
With `O=c1[nH]cnc2c1ncn2[C@H]1CC[C@@H](CO)O1` the Potency was “inactive”.
With `COc1ccc(Cc2nccc3cc(OC)c(OC)cc23)cc1OC` the Potency was 16.6 µM (active).
In the case of `CC(=O)O[C@]1(C(C)=O)CC[C@@H]2[C@@H]3C[C@H](C)C4=CC(=O)CC[C@]4(C)[C@H]3CC[C@@]21C`, the Potency is reported as “inactive”.
In the case of `C[N+]1(C)[C@@H]2CC(OC(=O)[C@H](CO)c3ccccc3)C[C@H]1[C@H]1O[C@@H]12` (stereo not given in full), the Potency is reported as “inactive”.
For `N#Cc1ccc(NC(=O)Nc2ccccc2Br)c2n[nH]nc12`, the Potency was 8.33 µM (active).
For `CC(C)(C)Cn1c(N)nc2ccc(-c3[nH]c(C(C)(C)C)nc3-c3ccc(F)cc3)nc21`, the Potency was “inactive”.
In the case of `O=C(O)C(O)Cc1ccc(O)c(O)c1` (stereo not given), the Potency is reported as “inactive”.
In the case of `CNC(=O)c1ccc2cc(C3(O)CCn4cncc43)ccc2c1` (stereo not given), the Potency is reported as “inactive”.
With `CC(=O)Nc1ccc([C@H](C)C(=O)Nc2ncc(C(C)C)s2)cc1` the Potency was 1.66 µM (active).
With `C=C1C(=O)OC(CCCCCCCC)C1C(=O)O` (stereo not given) the Potency was “inactive”.
In the case of `COC1CCC(N(C(=O)C2CCC(C)CC2)c2cc(C3=CCCCC3)sc2C(=O)O)CC1` (stereo not given), the Potency is reported as “inactive”.
In the case of `O=c1cc(CN2CCOCC2)occ1OCCCCCSc1ccnc2cc(C(F)(F)F)ccc12`, the Potency is reported as 18.7 µM (active).
For `Cc1ccc(F)c(NC(=O)Nc2ccc(-c3cccc4[nH]nc(N)c34)cc2)c1`, the Potency was 1.87 µM (active).
In the case of `CC[C@H]1OC(=O)[C@H](C)C(=O)[C@H](C)[C@@H](O[C@H]2O[C@H](C)C[C@H](N(C)C)[C@@H]2O)[C@](C)(OC)C[C@@H](C)C(=O)[C@H](C)[C@H]2N(CCCCn3cnc(-c4cccnc4)c3)C(=O)O[C@]12C`, the Potency is reported as “inactive”.
For `O=C(O)c1c(Cl)c(Cl)c(Cl)c(Cl)c1-c1c2cc(I)c(=O)c(I)c-2oc2c(I)c(O)c(I)cc12`, the Potency was 2.35 µM (active).
In the case of `CC=CCC=CCCC(=O)[C@H]1O[C@@H]1C(N)=O`, the Potency is reported as 11.8 µM (active).
In the case of `C[C@H](NC(=O)C(=O)Nc1ccccc1C(C)(C)C)C(=O)N[C@@H](CC(=O)O)C(=O)COc1c(F)c(F)cc(F)c1F`, the Potency is reported as 4.18 µM (active).
For `CN1CCN(CCOc2cc(OC3CCOCC3)c3c(Nc4c(Cl)ccc5c4OCO5)ncnc3c2)CC1`, the Potency was 20.9 µM (active).
In the case of `CC(C)(C)c1cc(C(=O)O)c(NC(=O)Nc2ccc3[nH]ncc3c2)s1`, the Potency is reported as “inactive”.
With `CCn1cc(C(=O)O)c(=O)c2ccc(C)nc21` the Potency was “inactive”.
With `COc1cc(N2CCC(N3CCN(C)CC3)CC2)ccc1Nc1ncnc(Nc2ccccc2S(=O)(=O)C(C)C)n1` the Potency was “inactive”.
In the case of `NC1=N[C@@]2(c3cc(NC(=O)c4ccc(F)cn4)ccc3F)COC[C@@H]2CS1`, the Potency is reported as 0.935 µM (active).
In the case of `C=C1C(=O)[C@@]23C(CC[C@@H]1[C@H]2O)[C@@]12CO[C@]3(O)[C@@H](O)[C@@H]1C(C)(C)CC[C@@H]2O` (stereo not given in full), the Potency is reported as 1.05 µM (active).
For `Cc1[nH]c(C=C2C(=O)Nc3ccc(S(=O)(=O)Cc4c(Cl)cccc4Cl)cc32)c(C)c1C(=O)N1CCC[C@H]1CN1CCCC1`, the Potency was 7.43 µM (active).
With `CC1(C)O[C@H]2C[C@@H]3[C@H]4CCC5=CC(=O)C=C[C@]5(C)[C@@]4(F)[C@@H](O)C[C@]3(C)[C@]2(C(=O)CO)O1` the Potency was “inactive”.
With `O=C1C[C@@H](c2ccc(O)cc2)Oc2cc(O)cc(O)c21` the Potency was “inactive”.
In the case of `O=c1c(-c2ccc(O)cc2)coc2cc(OC3O[C@H](CO)[C@H](O)[C@H](O)[C@H]3O)cc(O)c12` (stereo not given in full), the Potency is reported as “inactive”.
Potency is read from the fitted curve at half-maximal effect.
